Bioassay records (PubChem BioAssay)
Only some compounds are listed: those with a hit (about 11% of all), similar ones and a draw of the others.
Insulin prom up – insulin promoter activators in MIN6 cells, imaging, high-content screening, mouse beta cells; z-score at 5 µM; MIN6 insulin promoter-GFP reporter; hits give high values; 190,000 compounds, 0.3% hits;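 active = z-score above 3 at 5 µM with at least 500 cells counted in the well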
Autophagy HCS – autophagy modulators in MEF cells, primary screen, imaging, high-content, MEF GFP-LC3. calls only at 10 µM (by protocol). MEF GFP-LC3 puncta imaging; test concentration mostly 10 µM. 190,000 compounds, 0.98% hits;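 active = percentage of spot-positive cells more than 3 SD above its plate mean, without a fluorescence outlier flag or 80% toxicity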
WT yeast gro inh – growth inhibition of WT strain, primary screen, mitochondrial fusion inhibitor project, WT and mutant strains, chemical genetic; 190,000 compounds, 2.1% hits; mitochondrial fusion phenotypic screen; inhibition, % at 10 µM; in the data active = inhibition above about 58%; tested in S. cerevisiae
L major viab – Leishmania major promastigote growth inhibition, primary screen; AID 1063, 2008; 200,000 compounds, 9% hits; Leishmania major promastigotes, resazurin fluorescence viability; inhibition, % at 10 µM; in the data active = inhibition above about 50%;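 note: promastigotes grown with compound for 44 hours at 28 °C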
Insulin prom inh – inhibitors of insulin promoter-driven GFP, primary screen, imaging, TRM-6 cells (human fetal islet line), eGFP reporter, cell count | reporter expression induced with tamoxifen | AID 1273, 2008 | 130,000 compounds, 0.9% hits | inhibition, % at 2 µM;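 active = inhibition above the mean plus 3 SD, with well images judged a real hit on visual review, cut at about 60% in these data, passing the limit was not always enough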
Large screens that a line does not name were inactive.

Fc1cccc(-c2cc3nc4c(c(N5CCC6(CC5)OCCO6)n3n2)CCCC4)c1	Autophagy HCS active, WT yeast gro inh 69
CCOC(=O)Nc1sc(C)nc1-c1ccccc1	none (no result: Insulin prom inh)
COC(=O)c1ccc(NC(=O)CN(c2ccc3c(c2)OCO3)S(C)(=O)=O)cc1	L major viab 64
C=CCN(C(=O)CNC(=O)c1cccs1)C(C(=O)NC(C)(C)C)c1ccccc1 (stereo not given)	none (no result: Insulin prom inh)
COc1cc2c(cc1OC)CN(C(C)C(=O)Nc1ccc(NC(C)=O)cc1)CC2 (stereo not given)	none
O=C(CN1CCN(c2ccccn2)CC1)Nc1cc(C(F)(F)F)ccc1Cl	none
Cc1cc(C(=O)OCC(=O)Nc2cccnc2Cl)c2ccccc2n1	none (no result: Insulin prom inh)
O=C(Nc1ccc(O)c(-c2nc3ccccc3s2)c1)c1cccs1	L major viab 62
Cc1ccc(-c2nc3ncccc3o2)cc1NC(=O)c1ccco1	L major viab 99.2 (no result: Insulin prom up, WT yeast gro inh)
CCOC(=O)CSc1nc(C)nc2c1sc1nc(C)c(C(C)=O)c(-c3ccc(OC)cc3)c12	L major viab 85.1
Cc1ccc(C)n1-c1ccc(C(=O)NC2CCN(Cc3ccccc3)CC2)cc1	L major viab 81
CC(Oc1ccccc1)C(=O)N/N=C/c1ccccn1 (stereo not given)	none
Cc1noc(C)c1C(=O)NC(C)C1CCCO1 (stereo not given)	Insulin prom inh 89.3
NC(=O)c1cc2ccc(O)cc2oc1=NCc1ccccc1	Insulin prom up 6.96
CCN1C(=O)c2cccc3c(NC(=O)c4ccccc4)ccc1c23	L major viab 91
CCOC(=O)c1cc(CC)sc1NC(=O)COC(=O)c1cc[n+]([O-])cc1	none (no result: Insulin prom inh)
O=[N+]([O-])c1ccc(NNC(=S)Nc2ccccc2)cc1	L major viab 53 (no result: Insulin prom up)
O=C(C1CCCO1)N1CCN(C(=S)Nc2ccc(F)cc2)CC1 (stereo not given)	L major viab 56.5
CCOc1ccccc1NC(=S)NC1CCCCC1	L major viab 92
Cn1cccc1/C=N\NC(=O)Cc1ccc(Br)c2ccccc12	none (no result: Insulin prom up)
Cc1ccc(C(=O)N/N=C\c2cc3c(cc2Br)OCO3)s1	none
Cc1ccc(C)c(NC(=O)COC(=O)CC2c3ccccc3CCN2S(=O)(=O)c2ccc(F)cc2)c1 (stereo not given)	none
O=C1NC(Cc2c[nH]c3ccccc23)C(=O)N1Cc1ccc(CN2C(=O)NC(Cc3c[nH]c4ccccc34)C2=O)cc1 (stereo not given)	none
Cc1ccc(Nc2nnc(SCc3nc4ccccc4c(=O)[nH]3)s2)cc1	none
O=C(CCc1ccc(S(=O)(=O)NCCc2ccccc2)cc1)N1CCN(Cc2ccc3c(c2)OCO3)CC1	L major viab 78
COc1ccccc1S(=O)Cc1ccc(C(=O)NCc2ccccc2Cl)o1 (stereo not given)	none (no result: Insulin prom inh)
C/C(=N\Nc1nc(-c2cc(C)ccc2C)cs1)c1cc2c(ccc3ccccc32)oc1=O	none
COC(=O)/C=c1/s/c(=C(\C#N)C(=O)NCc2ccco2)n(-c2ccc(C)cc2)c1=O	Autophagy HCS active (no result: Insulin prom inh)
NC(=O)CC(NC(=O)Cc1cccc2ccccc12)c1ccc(NC2CCCCCCC2)c([N+](=O)[O-])c1 (stereo not given)	none (no result: Autophagy HCS, WT yeast gro inh, L major viab, Insulin prom inh)
Cc1cc(Cl)ccc1OC(C)C(=O)Nc1ccccc1N1CCOCC1 (stereo not given)	Autophagy HCS active, WT yeast gro inh 73 (no result: Insulin prom inh)
O=C(CSc1nc2[nH]ncc2c(=O)[nH]1)N1CCCCC1	none
O=C(c1ccccc1Nc1ccc(SC(F)F)cc1)N1CCCCCC1	none (no result: Insulin prom up)
COc1ccc(Cl)cc1C(=O)CSc1nnnn1C1CCCCC1	WT yeast gro inh 72
COc1ccc2c(C=O)cn(C)c2c1	Autophagy HCS active (no result: Insulin prom inh)
CCNC(=S)N1CCc2cc(OC)c(OC)cc2C1COc1ccc(OC)cc1 (stereo not given)	L major viab 68 (no result: Insulin prom inh)
Cc1ccccc1N1C(=O)C2C3C=CC(C2C1=O)N(C)C3=O (stereo not given)	none (no result: Insulin prom up)
COc1ccccc1NC(=O)C/C(C)=N/NC(=O)COc1c(Br)cc(Br)cc1OC	none
COc1ccc(/C=C/c2nnc(NC(=O)COc3ccc(C)cc3)s2)cc1	none (no result: Insulin prom inh)
CCC(C)(C)n1nnnc1C(c1ccc2ncccc2c1)N1CCN(Cc2ccc3c(c2)OCO3)CC1 (stereo not given)	L major viab 99 (no result: Insulin prom inh)
COc1ccc(-c2cc(C(F)(F)F)n3nc(C(=O)NCCCN4CCOCC4)cc3n2)cc1	L major viab 57 (no result: Insulin prom inh)
Cc1cc(C)cc(NC(=S)NC2CC3CCCC(C2)N3C2CC2)c1 (stereo not given)	L major viab 55.0 (no result: Insulin prom inh)
Cc1cc(N2CCN(C)CC2)ccc1NC(=O)c1c2c(nc3ccccc13)CCN(Cc1ccccc1)C2	Autophagy HCS inconclusive, L major viab 100
CN1CCC=C(C(=O)N2c3ccccc3Sc3ccc(Cl)cc32)C1	none (no result: Autophagy HCS, WT yeast gro inh, L major viab, Insulin prom inh)
COc1ccc(-c2nn(-c3ccccc3)cc2/C=C/C(=O)OCC(=O)Nc2ccc(C#N)cc2)cc1	L major viab 92
CCOCCN1CCN(c2c(CC)c(C)nc3cc(-c4cc(OC)cc(OC)c4)nn23)CC1	Insulin prom up inconclusive, L major viab 72
Cc1cccc(-n2c(=O)c3c(n4cnnc24)-c2ccccc2CC32CCCCC2)c1	WT yeast gro inh 74
Cc1cc(C(=O)C(=O)O)c(C)n1-c1ccc(Cl)cc1	none (no result: Insulin prom up)
NC(=O)c1ccsc1NC(=O)CSc1nnc(Nc2ccccc2)s1	L major viab 57.5
O=c1cc(COc2ccccc2[N+](=O)[O-])nc2sccn12	none (no result: Autophagy HCS, WT yeast gro inh, L major viab, Insulin prom inh)
O=C(O)COc1ccccc1/C=N/NC(=O)c1cccc(S(=O)(=O)N2CCOCC2)c1	none (no result: Insulin prom up, Insulin prom inh)
O=S(=O)(c1ccc(F)cc1)N1CCCN(c2nccc(C(F)(F)F)n2)CC1	none (no result: Autophagy HCS, WT yeast gro inh, L major viab, Insulin prom inh)
CC1C(=O)NN=C1C(=O)N/N=C/c1cccs1 (stereo not given)	none
C[n+]1c2n(c3ccccc31)N=C(c1ccc(Cl)cc1)CS2	L major viab 86
Cc1cccc(CNc2ncc(-c3cccc([N+](=O)[O-])c3)n2C)c1	none (no result: Insulin prom inh)
COc1ccc(NC(=O)C23CC4CC(C2)CC(n2cnc(Br)n2)(C4)C3)c(OC)c1	none
COc1ccc(NC(=O)CCC(=O)N(Cc2ccc(OC)c(OC)c2)c2nccs2)cc1	L major viab 54
COc1ccc(C(NC(=O)C2CCCCC2)c2c(O)ccc3ccccc23)cc1 (stereo not given)	L major viab 100
Cc1ccc(-n2[nH]c(C)c(C=Nc3ccc(S(=O)(=O)N4CCOCC4)cc3)c2=O)c(C)c1	L major viab 52
Clc1cccc(-c2nc3nc4ccccc4nc3n2Cc2ccccc2)c1	L major viab 52
CN(CCCN1CCCCC1)C(=O)CCc1nnc(C2CCCCC2)o1	none (no result: Insulin prom inh)
c1ccc2c(c1)CC/C2=N/Nc1nc2ccccc2[nH]1	WT yeast gro inh 77, L major viab 100 (no result: Insulin prom inh)
COCCn1c(SCC(=O)Nc2cc(C(C)(C)C)nn2-c2ccccc2)nc2ccccc2c1=O	L major viab 54
COC(=O)c1cc(OC)c(OC)cc1NC(=O)C(C)c1ccc([N+](=O)[O-])cc1 (stereo not given)	none (no result: Insulin prom inh)
CSc1nc2cc(F)c(F)cc2n1C	Insulin prom inh 86
Cc1ccc(S(=O)(=O)NCCCCCC(=O)Nc2cccc(C)c2)cc1	none
Cn1c(NCc2cccc(Br)c2)nc2ccccc21	L major viab 61, Insulin prom inh inconclusive (no result: Insulin prom up)
CCC(C)Nc1nc(Cl)nc(NCCOc2ccccc2)n1 (stereo not given)	L major viab 80
Cc1cccn2cc(-c3cccc(NC(=O)c4cccs4)c3)nc12	none (no result: Insulin prom up)
COc1ccc(S(=O)(=O)c2cnc3ccc(OC)cc3c2N2CCC3(CC2)OCCO3)cc1	none (no result: Insulin prom up, Insulin prom inh)
